Bioassay records as filed in PubChem.
The list is not random: actives were taken first. Their share in the collection is about 1.3%.
GALR2 blocker: antagonists of human galanin receptor 2 (GALR2); actives 0.39% (n = 140,000); O43603; GALR2-expressing cells, antagonist mode; inhibition, % at 4 µM; AID 828; in the data active = inhibition above about 27%;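 also: cells stimulated with galanin 1-16 at roughly its EC80; 0% = agonist challenge control and 100% = basal control without agonist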
Target sequence (O43603 whole entry, looked up): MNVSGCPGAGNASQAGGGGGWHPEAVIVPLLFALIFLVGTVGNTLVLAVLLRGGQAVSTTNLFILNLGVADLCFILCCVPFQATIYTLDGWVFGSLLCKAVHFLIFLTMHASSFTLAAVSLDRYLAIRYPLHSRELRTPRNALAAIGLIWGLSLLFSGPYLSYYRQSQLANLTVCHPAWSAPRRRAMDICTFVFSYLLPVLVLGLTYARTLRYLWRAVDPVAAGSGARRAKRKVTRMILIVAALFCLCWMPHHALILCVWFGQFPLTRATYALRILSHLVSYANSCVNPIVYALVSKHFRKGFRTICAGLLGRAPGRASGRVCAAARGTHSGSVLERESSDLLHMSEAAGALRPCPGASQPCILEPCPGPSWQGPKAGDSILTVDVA
GALR2 agonist: agonists of human galanin receptor 2 (GALR2). AID 803. actives 0.48% (n = 140,000). activation, % (no concentration beside the values). GALR2-expressing cells, agonist activation read-out. O43603; in the data active = activation above about 5%, passing the limit was not always enough;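 also: 0% = vehicle buffer wells and 100% = reference agonist at full effect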
S1P2 antag: antagonists of human S1P2 receptor; O95136; cell-based S1P2 antagonist assay, inhibition at 5 uM; inhibition, % at 5 µM; actives 0.21% (n = 97,000); AID 736; in the data active = inhibition above about 45%;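 also: CRE beta-lactamase reporter cells expressing human S1P2 stimulated with S1P; 0% = agonist at EC80 alone and 100% = agonist plus reference antagonist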
Phagocyt inh: macrophage phagocytosis inhibition; J774A.1 macrophage IgG-bead phagocytosis, imaging; inhibition, % at 5 µM; actives 0.07% (n = 110,000); AID 1029;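 active = inhibition above the mean of the plate negative controls plus 5 SD, cut at about 13% in these data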;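 also: phagocytic index as fraction of beads internalized from green versus red external bead signal; plate controls were DMSO negative control for no effect and cytochalasin-D positive control for full effect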
S1P2 ag: S1P2 (human) receptor agonism; O95136; actives 0.46% (n = 97,000); activation, % at 4.5 µM; AID 729; S1P2-expressing cell line, agonist reporter read-out; in the data active = activation above about 16%;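 also: 0% = vehicle low control and 100% = maximal reference agonist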
GALR2 ag confirm: confirmation of human galanin receptor 2 (GALR2) agonists. AID 864. actives 10% (n = 460). shares compounds with GALR2 agonist. GALR2-expressing cells, agonist activation. activation, % at 5.6 µM; in the data active = activation above about 8.4%;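 also: 0% = buffer-only vehicle wells and 100% = full reference agonist response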
BLA act counter: beta-lactamase activation, GALR2 counterscreen; actives 10% (n = 460); CHO NFAT-bla reporter, beta-lactamase FRET activation; activation, % at 5.6 µM; shares compounds with GALR2 agonist;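 active = activation above the screen-wide mean activation plus 3 SD, cut at about 8% in these data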;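 also: 0% = DMSO with PBS wells and 100% = thapsigargin positive control wells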
Numbers without * were called inactive; / = no result given.

SMILES	GALR2 blocker	GALR2 agonist	S1P2 antag	Phagocyt inh	S1P2 ag	GALR2 ag confirm	BLA act counter
O=C(CSc1nnnn1-c1cccc(Cl)c1)Nc1ccc2c(c1)CCC2	-3.2	8.8*	/	-0.7	/	5.8	5.6
COCc1nnc(NC(=O)C(C)C)s1	-1.2	135.6*	-9.2	4.9	3.5	-0.7	0.3
O=C(Nc1ccccc1-c1nnn(CC(=O)N2CCCc3ccccc32)n1)c1ccc(Cl)cc1	5.3	27.7*	-15.8	/	-2.6	-0.6	-1.6
CCOc1ccc(C(=O)Nc2cc(-c3nc4ccccc4[nH]3)ccc2Cl)cc1[N+](=O)[O-]	6.0	3.9	/	-9.1	/	/	/
Cc1ccc(CN2CCN(/N=C/c3ccc(C)s3)CC2)cc1	3.6	-0.3	/	-5.1	/	/	/
Cc1cc2c(cc1C)C(c1ccccc1Br)CC(=O)N2 (stereo not given)	-10.0	20.5*	/	0.9	/	-0.4	-3.2
O=C(Cn1c2ccccc2c(=O)c2ccccc21)Nc1ccccc1F	0.5	14.9*	/	/	/	3.2	8.1
CC(Oc1cc(-c2ccccc2)cc2ccccc12)C(=O)N1CCOCC1 (stereo not given)	5.4	-1.0	-18.2	1.1	0.0	/	/
COc1ccc(CNc2nc(NCc3ccc(OC)cc3)n(C(=O)c3ccccc3[N+](=O)[O-])n2)cc1	-3.6	-2.0	16.8	/	-3.8	/	/
CCc1cccc(C)c1NC(=O)CSc1nnc(CCCOc2ccc(Cl)cc2Cl)n1C	-12.0	1.6	/	-1.6	/	/	/
COc1ccc(C(=O)NN(C)c2nc(-c3ccccc3)nnc2C(F)(F)F)cc1	-0.1	-1.3	5.8	-1.3	-3.6	/	/
O=C(Nc1ccc(Oc2nnc(-c3ccccc3)c3ccccc23)cc1)c1ccccc1	-6.5	0.9	/	-5.3	/	/	/
O=C(CC1Nc2ccccc2NC1=O)Nc1cc(Cl)cc(Cl)c1 (stereo not given)	-0.7	12.9*	-0.6	2.1	15.9	12.1*	9.9*
COCCN1C=C(C(=O)OC)C(c2ccccc2C(F)(F)F)C(C(=O)OC)=C1	-2.2	17.6*	-14.8	4.0	11.1	1.6	6.3
COc1ccc(Nc2nnc(SCC(=O)c3cc(C)n(CC4CCCO4)c3C)s2)cc1 (stereo not given)	2.6	-1.8	-5.2	3.9	-4.6	/	/
CCOc1ccc(C(=O)N/N=C/c2cc(Cl)ccc2[N+](=O)[O-])cc1	5.9	-0.4	/	-1.5	/	/	/
COc1ccc(C2CC(c3ccccc3)=NN2c2ccc(/C=N/NC(=O)c3ccncc3)cc2)cc1 (stereo not given)	24.2	16.7*	22.0	/	8.5	2.2	1.1
CCOC(=O)N1CCN(C(=O)c2ccc3c(=O)n(CCc4ccccc4)c(=S)[nH]c3c2)CC1	-11.6	10.8	6.8	/	-3.7	0.3	0.1
CNC(=O)c1cc2c(=O)n3cc(C)ccc3nc2n(Cc2ccco2)c1=N	/	/	/	0.1	/	/	/
S=C1NC(c2ccccc2)N2C(=S)NC(c3ccccc3)N12 (stereo not given)	-3.7	12.3*	-14.8	1.6	-3.4	-0.3	-0.3
Cc1nn(C)c(C)c1S(=O)(=O)N(CC(=O)NCc1cccs1)c1ccc(C(C)C)cc1	-7.8	0.0	/	/	/	/	/
CCOC(=O)c1cc(-c2ccc(C)cc2)n(CCC(=O)N2CCN(c3ccccn3)CC2)c1C	-5.7	0.5	/	5.2	/	/	/
CCCn1nc(NC(=O)c2cccs2)c2cc3ccccc3nc21	23.8	2.0	9.9	/	5.5	/	/
N#Cc1c(-c2ccccc2)cc(-c2ccco2)c(C#N)c1N	-5.7	9.6	-34.8	-2.0	10.9	7.7	10.7*
COCCCNC(=O)c1cn(CC(C)C)c(=O)c2c1c1ccccc1n2C	-5.5	19.9*	-5.0	-0.7	-5.5	-0.4	-2.8
SMILES	GALR2 blocker	GALR2 agonist	S1P2 antag	Phagocyt inh	S1P2 ag	GALR2 ag confirm	BLA act counter
Cc1ccc(S(=O)(=O)N2CCN(C(=O)COc3ccc(NC(=O)c4ccco4)cc3)CC2)cc1	3.6	12.8*	2.5	1.2	-4.2	-0.8	-2.4
Cc1csc(SCC(=O)Nc2sc3c(c2C#N)CCC3)n1	3.7	-1.1	-24.2	0.8	-3.4	/	/
COc1ccc(C2CC(c3cccs3)=NN2c2ccc(C=O)cc2)cc1 (stereo not given)	6.4	28.6*	/	5.4	/	14.7*	31.6*
O=Cc1c(C(=O)O)n(CC(=O)O)c2ccccc12	-2.3	-0.2	/	-8.4	/	/	/
N#CC1=C(N)Oc2cc(O)ccc2C1c1ccccc1 (stereo not given)	-0.5	-0.9	/	-1.0	/	/	/
O=C(Nc1ccc(Br)cc1)c1cccc(N2C(=O)C3C4CCC(C4)C3C2=O)c1 (stereo not given)	5.3	-1.3	/	-1.1	/	/	/
Cc1ccc(NC(=O)CN2CCCN(S(=O)(=O)c3ccc(Br)s3)CC2)cc1	-2.7	8.5	-11.9	-1.1	-3.0	0.3	-1.1
COc1ccc(C(=O)CSc2nnc(NC(=O)C3CC(=O)N(c4ccccc4C)C3)s2)cc1 (stereo not given)	-6.8	-1.3	/	-9.2	/	/	/
Cc1ccc(S(=O)(=O)N2CCCOC2CNC(=O)C(=O)NCc2cccs2)cc1 (stereo not given)	8.8	-1.1	/	-0.4	/	/	/
CCOc1ccc(C(=O)/C=C/c2cn(CN3CCN(C)CC3)c3ccccc23)cc1	11.7	12.0*	9.7	/	4.3	1.9	3.6
CCCCn1nc(NC(=O)c2cccs2)c2cc3ccccc3nc21	9.7	11.1	13.5	0.0	5.7	2.4	4.2
N#C/C(=C\c1ccc(-c2ccc(C(=O)O)cc2)o1)C(=O)NCC1CCCO1 (stereo not given)	-0.2	-0.7	/	-13.3	/	/	/
Cc1nc(SCC(=O)N(C)Cc2ccco2)c2c(C)c(C)sc2n1	-0.9	11.1	-23.2	0.4	2.9	-0.4	0.2
CC(C)Cn1c(-c2ccc(Cl)cc2)cnc1SCC(=O)N1CCOCC1	-0.5	20.9*	29.8	/	-2.0	-1.4	-1.0
Cc1nn(CC(=O)Nc2cccc(S(N)(=O)=O)c2)c(C)c1[N+](=O)[O-]	4.1	-0.2	/	-4.7	/	/	/
COc1ccc(C2CC(c3cccs3)=NN2C(=O)c2ccc(Br)o2)cc1 (stereo not given)	-4.1	0.6	/	0.3	/	/	/
CC(C)/C=N/NC(=O)c1ccc(Cl)cc1	3.6	-0.2	/	-0.2	/	/	/
CC(C)N1C(=O)S/C(=C/c2cccnc2)C1=O	8.3	-2.1	20.9	/	-6.9	/	/
Cc1ccc2oc(-c3cccc(NC(=O)/C=C/c4cccc([N+](=O)[O-])c4)c3C)nc2c1	-0.7	-0.7	/	/	/	/	/
O=C(c1ccco1)N1CCN(C(=O)c2cc3c(=O)oc4ccccc4c3s2)CC1	1.4	30.2*	-8.3	-0.3	-5.2	-0.5	-1.2
CC(C)N1C(=O)S/C(=C/c2ccc3c(c2)n(C)c(=O)n3C)C1=O	3.1	96.9*	-4.9	4.2	0.1	-0.2	0.8
Cc1nn(C)c(C)c1/C=N/NC(=O)CCn1cc([N+](=O)[O-])cn1	-5.4	91.8*	/	-3.9	/	-0.9	-1.0
COc1cc(-c2nnc(COC(=O)CSc3cc(C)c4ccccc4n3)o2)cc(OC)c1OC	3.9	-0.9	-17.2	-0.8	0.0	/	/
COC(=O)c1cc2c(ccn2-c2ccc(F)cc2)n1CC(C)C	-26.4	8.8*	4.6	/	-4.0	2.9	5.9
COC(=O)CCC(=O)Nc1nnc(C(F)(F)F)s1	-4.1	144.5*	-6.1	/	-2.5	-0.9	-1.1
